Reference: the supplement of paper PMC6555819

Assays:
Test in all cases: PBM binding z-score (relative to random genomic background probes); higher = stronger binding; sequences stand for … in GC…GCGATTGACAGCGTAGAATGAAGG
[1] = system: PPARg:RXRa DBDmut IVT, anti-RXR (DBD mutation: RXRa K156A/R161A, NR concentration 270 nM, RXRa partner concentration 90 nM)
In short: (§1)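 Ligand-free nuclear receptor dimers were applied to custom Agilent 4×180K protein-binding microarrays whose double-stranded probes carried direct-repeat seeds, single-nucleotide variants, half-site ablations and random human genomic background sequences in 34-nt variable regions. Incubation lasted 1 h. Binding z-scores were computed against the random background probes from regression-normalized fluorescence.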

[2] = system: PPARg:RXRa IVT, anti-PPARg (NR concentration 270 nM, RXRa partner concentration 90 nM)
In short: as §1

[3] = system: PPARg DBDmut:RXRa IVT, anti-PPARg (DBD mutation: PPARg1 K132A/R137A, NR concentration 270 nM, RXRa partner concentration 90 nM)
In short: as §1

[4] = system: PPARg DBDmut IVT, anti-PPARg (DBD mutation: PPARg1 K132A/R137A, NR concentration 270 nM)
In short: as §1

[5] = system: PPARg homodimer (NR concentration 180 nM)
In short: as §1

[6] = system: PXR:RXRa (NR concentration 270 nM, RXRa partner concentration 90 nM)
In short: as §1

[7] = system: PXR homodimer (NR concentration 270 nM)
In short: as §1

[8] = system: RARa:RXR (NR concentration 270 nM, RXRa partner concentration 90 nM)
In short: as §1

[9] = system: RARa homodimer (NR concentration 270 nM)
In short: as §1

[10] = system: RARb:RXRa (NR concentration 270 nM, RXRa partner concentration 90 nM)
In short: as §1

Sequence	PBM binding z-score [1]	PBM binding z-score [2]	PBM binding z-score [3]	PBM binding z-score [4]	PBM binding z-score [5]	PBM binding z-score [6]	PBM binding z-score [7]	PBM binding z-score [8]	PBM binding z-score [9]	PBM binding z-score [10]
TCAGACAGGTGTAGGTAACTCAGGTACGCAGTCG	2.33	0.315	0.327	-0.523	0.265	0.373	0.461	0.495	0.784	0.406
CCAGACAGGTGAAAAGTAACTCAGTCTGGTACGC	1.47	0.789	-0.595	-0.539	0.332	-0.0943	-0.142	0.133	0.489	0.36
TCCAGTAGGTTACCAATGGGGCATTCAGCTTTCT	4.6	4.34	-0.355	-0.253	0.0888	0.286	-0.589	0.451	-0.883	1.31
CTACCAAGGTGAAGAAGGTCGTTGATTACTATTC	1.68	1.84	0.127	-0.276	0.69	1.53	0.655	1.48	0.317	1.74
CAAACTATGTCACGAAAGGTCAAAGTCGAATGAC	5.09	5.93	3	0.957	3.47	6.07	2.12	6.01	2.87	4.92
CCTTACGGGTCACTGACAGGATATAGCATTTGGA	3.33	3.54	1.02	0.966	2.23	3.03	0.183	3.85	1.33	3.95
GAAACGAGGGCATTCGAGTTGATAGCATGGCGAT	4.26	3.42	0.513	0.0284	-0.429	3.68	1.26	0.561	0.0115	1.85
TATACAGGGTGAAAGGCCAGAGTACGAATGTCGA	1.07	3.51	1.71	0.732	1.24	0.643	0.178	1.31	0.323	1.68
CCTACTGGGCCATCAGGTCAGTGATATCAACGTT	4.12	4.95	-0.457	0.096	0.501	0.376	-0.631	0.801	-0.59	1.77
CCGCGGAGGACAACAGGAGGTCAGAGCTGCCAGA	0.131	0.105	-1.44	-1.52	2.29	2.44	0.34	2.5	0.536	3.04
CCTTACGGGTCACGAGGTTATAGCTCGACGAGCG	3.64	5.56	3.54	1.04	3.72	4.94	-0.0531	6.5	1.15	4.36
CGTCCAAGGTCAAAGGTCAGTGAAGAGATGACGG	4.23	5.97	1.75	2.79	4.7	7.11	1.9	8.77	2.78	6.02
CATACAGGGTCAGCTGGGCCAGAGTAGGGACGGC	1.23	2.66	0.246	0.292	1.52	2.22	-0.145	2.81	0.258	4.08
AGAATGAGGTTACCAAAGATCCGGGAAACGCTTG	3.81	3.61	0.821	0.35	0.752	0.78	-0.0527	1.76	0.0139	2.05
AGTCAAAGTTCATCTAGGTAACGTCAGATATGCT	1.33	4.32	2.61	1.98	5.02	5.36	7.19	4.41	2.97	4.96
TAGCCTAAGTCAGATCGGGCCAGTATACGCTATA	-0.799	-0.632	-0.42	-0.19	-0.984	-0.436	-0.363	-0.593	-0.92	-0.258
TCTATGAGTTGATTAGGGCAACCGAAACAGCGGA	1.35	1.19	-0.00987	-0.582	-0.0125	0.279	-0.195	0.487	-0.0986	0.711
TATACAGGGTAAAAGGCCAGAGTACGAATGTCGA	1.68	2.88	1.57	1.04	1.27	0.286	0.409	0.32	0.622	1.85
CGTCCAAGGTCAGCAGCTCAGTGAAAGCGACGTG	2.5	2.27	-0.354	-0.261	1.96	2.16	-0.1	2.83	0.297	4.83
ATCGAAAGGTCGTGAGGTGAGTATACAGAAAGGC	-0.0528	2.47	1.08	1.25	2.77	3.39	0.278	4.21	0.287	4.02
ATATGTAGGGTAAGGGTCATTCAGGTTGGTTCGC	6.71	7.53	5.99	4.1	6.25	5.47	4.86	5.19	3.71	3.53
CCAGACATGTGAGAAGGTAACTCAGCCTCGATTA	0.325	-0.238	0.124	0.154	0.72	-0.0196	0.307	0.384	1.03	-0.14
TTACCAAGGTGAAGTTCGTTGATCCCTCTGTAGA	2.04	2.68	0.229	0.131	0.308	1.23	0.329	0.86	-0.298	1.75
CATACAGGGTCAGCCAGGCCAGAGTAGGGACGGC	1	2.6	0.502	0.692	1.27	2.5	0.168	3.13	0.562	4.1
